# IL-1B inflam inh: qHTS for Inhibitors of Inflammasome Signaling: IL-1-beta AlphaLISA Primary Screen | actives 4.7% (n = 360,000) | THP-1 LPS/ATP IL-1B secretion, AlphaLISA, 16 h; stronger effect = lower value | activity change, % at 57.5 µM | AID 743279, 2014; in the data active = activity change below about -50%; inconclusive = mostly about -30% to -49%; note: % is set by controls: 0 for no effect and ±100 for the full control effect
#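 Secreted IL-1B measured by AlphaLISA bead assay after 16 h compound exposure of THP-1 cells; compounds (final up to 57.5 uM) added 1 h before LPS (250 ng/mL) and ATP (1.25 mM) stimulation; lower signal means less secretion.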
# HepG2 tox: qHTS for Inhibitors of TGF-b: Cytotox Counterscreen. HepG2 CAGA-GFP viability, ATP luminescence, 18 h. Potency, µM (top dose mostly 46.1 µM), inactives show top-dose activity change, negative = cytotoxicity, most hits filed as cytotoxic. actives 0.76% (n = 410,000). AID 588856, 2011; note: potency is the fitted concentration of half-maximal effect
#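 CellTiter-Glo luminescence gave cytotoxicity after 18 hours at 37 degrees C. The cells were HepG2 CAGA-GFP in 1% FBS DMEM, stimulated with 500 pg/mL TGF-beta after compound addition. %Activity was normalised to no-cell wells (complete cell-killing) and DMSO (no toxicity), and curves were fitted and classified.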
# DT40 TDP1 no CPT: qHTS for Inhibitors of human tyrosyl-DNA phosphodiesterase 1 (TDP1): qHTS in cells in absence of CPT | DT40 Tdp1-/- hTDP1 cells, no CPT, ATP luminescence, 48 h | Potency, µM (top dose mostly 46.2 µM), for inactives: at the top dose activity change, negative = growth inhibition, hits mostly inhibitors | actives 15% (n = 420,000) | AID 686978, 2013; note: potency is the fitted concentration of half-maximal effect; % is set by controls: 0 for no effect and ±100 for the full control effect; nearly all actives have a fitted effect of over 55% in size
#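 Compound effects on proliferation are scored in DT40 Tdp1-/-;hTDP1 cells in the absence of CPT. ATP levels (CellTiter-Glo luminescence) are recorded after a ≥48 hr, 37 °C incubation.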
# TDP1 block: qHTS Assay for Inhibitors of Tyrosyl-DNA Phosphodiesterase (TDP1). Tyrosyl-DNA phosphodiesterase 1 (Homo sapiens), Q9NUW8. recombinant TDP1, AlphaScreen DNA substrate cleavage. Potency, µM (top dose mostly 130 µM), for the others: at the top dose activity change, negative = inhibition, most hits filed as inhibitors. actives 0.28% (n = 350,000). AID 485290, 2010; note: potency is the fitted concentration of half-maximal effect; % is set by controls: 0 for no effect and ±100 for the full control effect; nearly all actives have a fitted effect of over 40% in size
# Target sequence (Q9NUW8 whole entry, looked up): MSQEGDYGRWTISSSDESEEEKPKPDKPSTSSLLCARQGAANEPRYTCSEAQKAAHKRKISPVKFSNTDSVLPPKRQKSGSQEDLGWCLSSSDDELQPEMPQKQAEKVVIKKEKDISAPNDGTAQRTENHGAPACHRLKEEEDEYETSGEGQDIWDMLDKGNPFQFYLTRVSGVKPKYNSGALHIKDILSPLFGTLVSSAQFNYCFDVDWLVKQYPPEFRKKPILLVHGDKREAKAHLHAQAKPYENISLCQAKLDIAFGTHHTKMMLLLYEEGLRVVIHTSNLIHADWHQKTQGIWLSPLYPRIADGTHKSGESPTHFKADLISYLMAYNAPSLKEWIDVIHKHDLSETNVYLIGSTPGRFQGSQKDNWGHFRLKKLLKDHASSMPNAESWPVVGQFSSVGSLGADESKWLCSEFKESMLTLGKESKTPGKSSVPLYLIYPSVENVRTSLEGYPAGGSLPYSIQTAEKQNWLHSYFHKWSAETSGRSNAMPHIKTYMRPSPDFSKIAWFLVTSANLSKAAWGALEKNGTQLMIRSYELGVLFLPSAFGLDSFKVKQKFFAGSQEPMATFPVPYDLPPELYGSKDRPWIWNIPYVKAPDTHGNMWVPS
#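 Enzyme-compound mixtures sat 15 min at room temperature, followed by a 5 min reaction with 15 nM final substrate and 10 min with AlphaScreen beads. Recombinant human Tdp1 was used at 1 nM final.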
# TGFb SMAD3 inh: qHTS for Inhibitors of TGF-b; HepG2 CAGA-GFP TGF-b/SMAD3 reporter, GFP fluorescence, 18 h; TGF-beta stimulated, 500 pg/mL final; Potency, µM (top dose mostly 46.1 µM), without a hit: top-dose activity, negative = inhibition, actives largely listed as inhibitors; actives 1.2% (n = 410,000); note: potency is the fitted concentration of half-maximal effect; % is set by controls: 0 for no effect and ±100 for the full control effect; nearly all actives have a fitted effect of over 65% in size
#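 HEPG2 CAGA-GFP, 1000 cells/well; 2 h settle, 37 C; cpd via pin tool; TGF-b 500 pg/mL final; 18 h, 37 C; GFP imaging ex488/em500-530; %Activity normalised to -TGF-b and +DMSO controls; CRC fit, curve class.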
# DT40 TDP1 CPT: qHTS for Inhibitors of human tyrosyl-DNA phosphodiesterase 1 (TDP1): qHTS in cells in presence of CPT; chicken DT40 Tdp1-/-;hTDP1 cells + 20 nM CPT, ATP luminescence, 48 h; Potency, µM (titrated, usually from 46.2 µM), for inactives: at the highest dose activity change, negative = growth inhibition, actives largely listed as inhibitors; actives 12% (n = 420,000); AID 686979, 2013; note: potency is the fitted concentration of half-maximal effect; % is set by controls: 0 for no effect and ±100 for the full control effect; nearly all actives have a fitted effect of over 55% in size
#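 Chicken DT40 Tdp1-/- cells stably complemented with human TDP1 were seeded at 400 cells/well in medium containing 20 nM camptothecin, exposed to pin-transferred compounds, and grown at 37 °C for at least 48 hr. Viability was read as ATP luminescence.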
# The depositor's hits bear a star; ? = inconclusive; . = not tested or not shown; [ ] = another dose, or the depositor's remark. Compounds with a hit are over-represented: about 18% of the library has one in this group of screens. Unless noted, calls come from the whole dose curve; as a rule, active = well fitted curve in the direction sought with a large enough effect; inconclusive = small, poorly fitted or top-dose-only effect, or another doubt; inactive = no such curve, though single readings can be large; an effect the other way counts as inactive or inconclusive.
SMILES,IL-1B inflam inh,HepG2 tox,DT40 TDP1 no CPT,TDP1 block,TGFb SMAD3 inh,DT40 TDP1 CPT
C[C@H](CO)N1C[C@H](C)[C@@H](CN(C)C(=O)NC2CCCCC2)Oc2c(cccc2N(C)C)C1=O,-1,-8%,?,1%,12%,?
CCc1ccc(CNCCc2c[nH]c3ccccc23)cc1,-52*,-87%,26µM*,.,?,?
COc1cc2c(cc1O)[C@@H]1Cc3ccc(OC)c(O)c3CN1CC2,19,-18%,4.1µM*,.,-15%,4.6µM*
CCOC(=O)c1oc2ccc(S(=O)(=O)n3nc(-c4ccc(Br)cc4)cc3N)cc2c1C,.,-26%,12µM*,3%,-1%,21µM*
O=C(NN=Cc1ccc2c(c1)CCC2)c1cccc([N+](=O)[O-])c1,-9,-28%,?,.,-10%,?
Nc1c([N+](=O)[O-])ccc(Oc2ccccc2)c1Cl,.,.,.,21%,.,.
O=S(=O)(c1cccc(C(F)(F)F)c1)N1Cc2ccccc2-n2nncc2C1,15,2%,9.2µM*,.,6%,23µM*
Cc1ccc(NP(=O)(Oc2ccccc2)Oc2ccccc2)cc1,-7,1%,-20%,.,2%,-1%
Oc1ccc([C@H]2CNCc3c2ccc(O)c3O)cc1O,.,.,-80%,.,.,?
CCC(=NCCc1ccccc1)c1c(O)n(C)c(=O)n(C)c1=O,-19,-20%,8.2µM*,.,?,?
CC(=O)C1CCC2C3CCC4CC(O)CCC4(C)C3CCC12C#N (stereo unspecified),-24,-18%,?,.,-4%,?
CCC(=O)Nc1ccccc1-c1nc2ccccc2n(C(CC)C(=O)Nc2cccc(Cl)c2)c1=O (stereo unspecified),.,8%,21µM*,3%,22%,26µM*
COc1ccc(NC(=O)CCc2nc(C3=CCN(Cc4cccc(C)c4)CC3)no2)c(OC)c1,.,-29%,12µM*,5%,-18%,16µM*
C[C@]12CC[C@H]3[C@@H](CCC4=C(O)C(=O)CC[C@@H]43)[C@@H]1CC[C@@H]2OC(=O)CCC1CCCC1,.,.,-21%,.,.,-6%
CN(CC(=O)N[C@H](CO)Cc1ccccc1)C(=O)[C@H](CCS(C)=O)NC(=O)[C@@H](N)Cc1ccc(O)cc1 (stereo partly specified),.,.,-5%[4.12 µM],6%,.,-9%[4.12 µM]
C=CCc1cccc(C=Nc2c[nH]c(=O)[nH]c2=O)c1O,12,5%,-6%,.,0%,18µM*
CC1=C(O)C(=O)[C@H]2O[C@@H]2C1=O,.,.,11µM*,4%[56.1 µM],.,7.5µM*
Cc1ccccc1-n1c(/C=C/c2ccc(O)cc2)nc2ccccc2c1=O,.,-32%,5.8µM*,0%[12.3 µM],?,9.2µM*
O=C(CF)N(O)c1ccc(C=Cc2ccccc2)cc1,-28,-40%,0.026µM*,.,7.1µM*,0.13µM*
CCOC1=C2[C@@H](CN(S(=O)(=O)c3ccccc3C)[C@H]2c2ccc(Cl)cc2)[C@H]2C(=O)NC(=O)[C@H]2C1,9,-21%,?,.,-8%,?
C[C@@H]1Cc2c(Cl)cc(C(=O)N[C@H](Cc3ccccc3)C(=O)O)c(O)c2C(=O)O1,.,.,.,5%,.,.
CN1[C@@H]2CC[C@H]1CC(OC1c3ccccc3CCc3ccccc31)C2 (stereo partly specified),?,-32%,2.6µM*,3%[56.1 µM],52%,8.2µM*
c1ccc(N2CCN(c3ccccc3)CC2)cc1,.,0%,-16%,.,-12%,10%
CCOC(=O)Cc1csc(NC(=O)c2c(O)c3ccccc3n(CCC(C)C)c2=O)n1,12,-4%,4.6µM*,5%,6%,4.1µM*
CCOC(=O)C1(CCCc2ccccc2)CCN(C2CCCC2)CC1,-74*,-25%,?,-4%,-21%,18µM*
SMILES,IL-1B inflam inh,HepG2 tox,DT40 TDP1 no CPT,TDP1 block,TGFb SMAD3 inh,DT40 TDP1 CPT
COc1ccc(OCCn2c(NC(=O)c3ccc(OC)cc3)nc3ccccc32)cc1,.,-8%,16µM*,10%,-10%,18µM*
N=C1c2ccccc2CN1c1ccc(F)c([N+](=O)[O-])c1,-99*,2%,?,-5%,-6%,?
COC(=O)[C@@]12CCCCN1[C@H](c1ccc(-c3ccc(Cl)c(Cl)c3)c(OC)c1)[C@@H]1C(=O)N(C)C(=O)[C@@H]12,-52*,-7%,10µM*,.,4%,12µM*
Cn1ncnc2c(=O)n(C)c(=O)nc1-2,-108*,0.2µM*,0.29µM*,6%,0.11µM*,0.21µM*
CCN1C[C@@H]2[C@@H]3C(=O)N(Cc4ccccc4)C(=O)[C@@H]3[C@](CC)(C1=O)N2C(=O)c1ccc(C(C)(C)C)cc1,23,-10%,?,.,0%,?
O=C(COc1cccc(Cl)c1)N1CCN(CCc2ccncc2)CC1,.,-1%,-1%,4%,1%,-23%

# Compound activity as filed in PubChem.
